Records with an inconclusive call do not appear. Values without a mark were called inactive. Activity calls are given as the source filed them. Calls come from the whole dose curve; as a rule, active = well fitted inhibition curve with a large enough effect; inconclusive = small, poorly fitted or top-dose-only effect; inactive = no such curve, though single readings can be large or run the other way.

Data on 40 compounds can be found in PubChem BioAssay (NCATS).
% is set by controls: 0 for no effect and ±100 for the full control effect; potency is the fitted concentration of half-maximal effect.

Sequence of Cytochrome P450 3A4 (Homo sapiens) (P08684 whole entry, looked up): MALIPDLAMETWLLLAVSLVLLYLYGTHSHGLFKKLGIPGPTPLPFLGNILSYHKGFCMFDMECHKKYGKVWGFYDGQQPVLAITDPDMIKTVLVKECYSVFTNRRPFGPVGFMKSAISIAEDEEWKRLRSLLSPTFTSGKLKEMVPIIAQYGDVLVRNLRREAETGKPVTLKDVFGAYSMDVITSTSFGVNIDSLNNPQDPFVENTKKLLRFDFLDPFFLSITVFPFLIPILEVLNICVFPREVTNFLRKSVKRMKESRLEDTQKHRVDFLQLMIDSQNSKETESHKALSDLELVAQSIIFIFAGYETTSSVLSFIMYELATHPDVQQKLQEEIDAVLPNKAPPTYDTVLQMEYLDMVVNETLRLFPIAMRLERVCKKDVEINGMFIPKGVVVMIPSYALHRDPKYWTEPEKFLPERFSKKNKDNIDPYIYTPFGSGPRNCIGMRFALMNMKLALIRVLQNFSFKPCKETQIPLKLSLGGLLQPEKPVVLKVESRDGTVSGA

This assay deals with Cytochrome P450 3A4 (Homo sapiens) (UniProt P08684). In words: qHTS Assay for Inhibitors and Substrates of Cytochrome P450 3A4 (AID 884). Note: nearly all actives have a fitted effect of over 50% in size. The note with it: recombinant CYP3A4, Luciferin-PPXE luminescence; series mostly up to 57.1 µM; activity change, negative = inhibition: at the top concentration. The procedure:
NIH Molecular Libraries Screening Centers Network [MLSCN]
NIH Chemical Genomics Center [NCGC]
The P450 gene superfamily is involved in the metabolism and clearance of xenobiotics. This assay used human CYP3A4 to measure the dealkylation of luciferin-6' phenylpiperazinylyl (Luciferin-PPXE; […]) to luciferin. The luciferin is then measured by luminescence after the addition of a luciferase detection reagent. Luciferin-PPXE concentration in the assay was equal to its KM for CYP3A4. Inhibitors and some substrates limit the production of luciferin, and decrease measured luminescence.
NCGC Assay Protocol Summary:
Two uL of enzyme and substrate mix (final concentrations: 20nM CYP3A4, 25uM Luciferin-PPXE, 200mM KPO4) were dispensed into a white, solid bottom 1536-well microtiter plate. 23nL of compound was transferred by a pin tool. The plate was incubated at RT for 10 min. Two uL of an NADPH regeneration solution (Promega supplied reagent) was dispensed and the reaction was allowed to continue for 60 min at RT. Then the reaction was stopped by reconstituted luciferin detection buffer. After another 20 min of incubation the plate was read on the ViewLux (Perkin Elmer) at 60 sec exposure and 2x2 binning. This protocol was carried out with Promega-Glo reagents and further information can be found at http://www.promega.com/tbs/tb325/tb325.pdf. Data were normalized to the to AC100 inhibition (57 uM ketoconazole).
Keywords: P450, CYP3A4, Luciferase, MLSMR, MLSCN, NIH Roadmap, qHTS, NCGC
On the technique in general: In qHTS, concentration-response curves come from the screen itself.
On to `CC(=O)Oc1ccc2c(c1)CCC1C2CC[C@@]2(C)C1CC(OC(C)=O)C2OC(C)=O` (stereo not given in full), for which the “activity change, negative = inhibition” value is -10.2%.

For the compound `CC1(C)OC2CO[C@]3(COS(N)(=O)=O)OC(C)(C)OC3C2O1` (stereo not given in full), the “activity change, negative = inhibition” value is -12.2%.

Take `CC1(C)CC2/C(CO)=C/C=C/[C@](C)(O)CC[C@]21O` (stereo not given in full): the Potency was 15.8 µM (active).

As for `Cc1cc(=O)oc2cc(O[C@@H]3O[C@H](C(=O)O)[C@@H](O)[C@H](O)[C@H]3O)ccc12`, the “activity change, negative = inhibition” value is -7.35%.

`CC(=O)OC1CC[C@]2(C)C(CC(OC(C)=O)[C@]3(C)C2CC[C@@]2(C)C(c4ccoc4)OC(=O)C4O[C@]432)C1(C)C` (stereo not given in full): the “activity change, negative = inhibition” value was 48.9%.

Take `CC(=O)N[C@H](CS)C(=O)O`: the “activity change, negative = inhibition” value is -9.1%.

Consider `CC(C)CCCC(C)C1CCC2C3C(=O)C=C4CC(O)CC[C@@]4(C)C3CC[C@@]12C` (stereo not given in full), for which the “activity change, negative = inhibition” value was 11.6%.

On to `CC(=O)OC1CC(OC(C)=O)[C@]2(C)C(CC(O)[C@]3(C)C2CC[C@@]2(C)C(c4ccoc4)OC(=O)C4O[C@]432)C1(C)C` (stereo not given in full), for which the Potency was 2.51 µM (active).

Turning to `C=CCSCC=C`, the “activity change, negative = inhibition” value was -9.82%.

With `COc1cc(OC)c2c(=O)c(O)c(-c3ccc(OC)c(OC)c3)oc2c1`, the Potency was 2.51 µM (active).

In the case of `O=C(O)C(O)[C@@](O)(Cc1ccc(O)cc1)C(=O)O` (stereo not given in full), the “activity change, negative = inhibition” value is -2.29%.

On to `COc1c(-c2coc3cc4c(cc3c2=O)CC(O)C(C)(C)O4)ccc2c1C=CC(C)(C)O2` (stereo not given), for which the “activity change, negative = inhibition” value is 83.6%.

As to `O=C(O)c1cc2cc(Cl)ccc2[nH]1`, the “activity change, negative = inhibition” value is -8.89%.

In the case of `O=c1c2ccccc2oc2cc(O)c(C3COCC(CO)C(O)C(O)C3O)c(O)c12` (stereo not given), the “activity change, negative = inhibition” value is -22.4%.

Take `CC(C)CCCC(C)C1CCC2C3CC=C4CC(=O)CC[C@@]4(C)C3CC[C@@]12C` (stereo not given in full): the “activity change, negative = inhibition” value is 22%.

Take `COC(=O)/C(C)=C/CC12OC(C)(C)C3CC(C=C4C(=O)c5cc6c(c(CCC(C)(C)Cl)c5OC431)OC1(C)CCC(=C(C)C)C6C1)C2=O` (stereo not given): the “activity change, negative = inhibition” value was -19.3%.

For the compound `COc1ccc(-c2cc(=O)c3c(O)cc(O[C@@H]4OC(COC5OC(C)C(O)C(O)[C@@H]5O)C(O)C(O)C4O)cc3o2)cc1` (stereo not given in full), the “activity change, negative = inhibition” value was -18.8%.

For the compound `CCOC(=O)C(CCc1ccccc1)NC(C)C(=O)N1CCCC1C(=O)O` (stereo not given), the “activity change, negative = inhibition” value is -4.55%.

With `CC1CCC(C(C)C)[C@H](OC(=O)c2ccccc2)C1` (stereo not given in full), the “activity change, negative = inhibition” value is -3.92%.

As for `O=C(O)C1(O)C[C@H](O)C(O)[C@@H](O)C1` (stereo not given in full), the “activity change, negative = inhibition” value was -10.5%.

Turning to `COc1ccc(C(=O)c2ccccc2)c(O)c1O`, the “activity change, negative = inhibition” value is 16%.

Consider `CC(=O)OC1CC(OC(C)=O)[C@]2(C)C(CC(OC(C)=O)[C@]3(C)C2CC[C@@]2(C)C(c4ccoc4)OC(=O)C4O[C@]432)C1(C)C` (stereo not given in full), for which the Potency was 1.26 µM (active).

`O=C1CC(c2ccc(O)c(O)c2)Oc2cc(O)cc(O)c21` (stereo not given): the Potency was 39.8 µM (active).

Turning to `CC(=O)OC1CC[C@]2(C)C(CC[C@@]3(C)C2C(=O)C=C2C4C(C)C(C)CC[C@@]4(C(=O)O)CCC23C)C1(C)C` (stereo not given in full), the Potency is 25.1 µM (active).

For the compound `CON`, the “activity change, negative = inhibition” value is 4.73%.

`COc1ccc2c(=O)c(CC(=O)O)coc2c1`: the “activity change, negative = inhibition” value is -8.14%.

Regarding `O=c1oc2ccccc2cc1O`, the “activity change, negative = inhibition” value is -12.4%.

On to `COc1c(Cl)ccc(Cl)c1C(=O)O`, for which the “activity change, negative = inhibition” value is -0.286%.

For the compound `CCOC(=O)CCCCCCCCCCCCC1C=CCC1` (stereo not given), the “activity change, negative = inhibition” value was -1.2%.

Turning to `CC(=O)O[C@@]1(C(C)=O)CCC2C3C=C(C)C4=CC(=O)CCC4(C)C3CCC21C` (stereo not given in full), the “activity change, negative = inhibition” value was 25.4%.

On to `Nc1ncnc2[nH]c(=O)[nH]c12`, for which the “activity change, negative = inhibition” value is -3.1%.

As to `CCOC(=O)CCC(=O)O[C@H]1C(O[C@@H]2C(C)[C@H](O[C@H]3C[C@@](C)(OC)C(O)C(C)O3)C(C)C(=O)OC(CC)[C@@](C)(O)C(O)[C@H](C)C(=O)C(C)C[C@]2(C)O)OC(C)CC1N(C)C` (stereo not given in full), the Potency is 20 µM (active).

As to `O=c1[nH]c(=O)n(C2CC(O)C(CO)O2)cc1F` (stereo not given), the “activity change, negative = inhibition” value is -6.21%.

Turning to `CC(C)=CCc1c(O)cc(C)oc1=O`, the “activity change, negative = inhibition” value is -9.15%.

As to `Cc1cc(O)c2c(c1O)C(=O)c1c(O)cc(C)c(O)c1C2=O`, the “activity change, negative = inhibition” value is -9.38%.

Take `C=CC1=C(C(=O)O)N2C(=O)C(NC(=O)/C(=N\O)c3csc(N)n3)C2SC1` (stereo not given): the “activity change, negative = inhibition” value is -11.8%.

With `CC(=O)OCC1OC(n2c(Br)nc3c(=O)[nH]c(N)nc32)C(OC(C)=O)C1OC(C)=O` (stereo not given), the “activity change, negative = inhibition” value is -4%.

For `N[C@H](CO)Cc1cnc[nH]1`, the “activity change, negative = inhibition” value is -36.2%.

As for `COc1cccc(-c2nc(NCCc3c[nH]c4ccc(OC)cc34)c3ccccc3n2)c1`, the Potency was 2 µM (active).

As for `Nc1nc2ncc(=O)[nH]c2c(=O)[nH]1`, the “activity change, negative = inhibition” value is -4.65%.
